Among the data in PubChem BioAssay (NCATS) are activity, negative = inhibition, Potency and z-score values, retold here.

Molecules are shown by their SMILES. Several values for one entry are separate records, joined by “and”; a condition that tells them apart may be missing. Equal values may be shown once. Results filed as inconclusive are left out. Activity calls are given as the source filed them. The call rests on the fitted dose curve; in most records, active means well fitted inhibition curve with a large enough effect; inconclusive means small, poorly fitted or top-dose-only effect; inactive means flat fitted curve, though single readings scatter.

A short description of experiment [1]: qHTS profiling for inhibitors of Plasmodium falciparum proliferation (AID 504749). Further: potency means the concentration at half of the fitted maximal effect.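 On activity, negative = inhibition: 0% = DMSO vehicle and full inhibition = artemisinin control.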 On all read-outs here: nearly all actives have a fitted effect of over 60% in size. As to conditions: P. falciparum in erythrocytes, SYBR Green DNA, 72 h; for activity, negative = inhibition: at 28.7 µM (top of the series). In a few lines:
(§1)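 Infected RBCs, 0.3% parasitemia/2.5% Hct final; cpd 72 h, 37 C, 5% CO2; lysis buffer with saponin/triton/SYBR Green I, o/n RT dark; FI 485/535; norm. to artemisinin (0.29 uM) and DMSO.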
Background: Quantitative high-throughput screening tests each substance at several concentrations.

Another experiment concerns 3D7. Described as above. As to conditions: P. falciparum in erythrocytes, SYBR Green DNA, 72 h; series mostly up to 28.7 µM. In outline:
as §1

In another experiment the test system is 7G8. The description is as above. As to conditions: P. falciparum in erythrocytes, SYBR Green DNA, 72 h; series mostly up to 28.7 µM. In outline: as §1
The test system of a further experiment is AA1029. Described as above. As to conditions: P. falciparum in erythrocytes, SYBR Green DNA, 72 h; series mostly up to 28.7 µM. In a few lines: as §1
The next experiment concerns AS120. The description is as above. As to conditions: P. falciparum in erythrocytes, SYBR Green DNA, 72 h; series mostly up to 28.7 µM. In outline: as §1
A further experiment concerns ATS189. The experiment is described as above. As to conditions: P. falciparum in erythrocytes, SYBR Green DNA, 72 h; series mostly up to 28.7 µM. In a few lines:
as §1

The nature of experiment [2]: qHTS for identification of novel therapeutic agents for treatment of microphthalmiaassociated transcription factor (MiT) renal cell carcinoma (RCC) (AID 1963991).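 Further: curves scaled with 100% = DMSO viability and 0% = empty wells.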 As to conditions: CellTiter-Glo, 48 h, stronger effect = lower value. In outline: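 UOK109/UOK124/UOK145 (TFE3 fusions, three partners); 500 cells/well; MIPE v4.0, 1912 cpds, 11 conc.; 48 h, 37 C; CellTiter-Glo, 15 min RT; lum. Norm.: DMSO 100%, empty 0%.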

As to `O=C(O)c1ccc2[nH]cc(CCCCN3CC=C(c4ccccc4)CC3)c2c1`, the activity, negative = inhibition in experiment [1] (parasite line A) was 5.66% (inactive); in experiment [1] (parasite line B), 0.723% (inactive). Besides, the Potency entry with 3D7, in the experiment on 7G8, with AA1029, in the experiment on AS120 and with ATS189 was “inactive” each time.

In the case of `O=C1NCN(c2ccccc2)C12CCN(CC1COc3ccccc3O1)CC2` (stereo not drawn), the activity, negative = inhibition in experiment [1] (parasite line A) was -17.5% (inactive); in experiment [1] (parasite line B) it was 5.67% (inactive). For the same compound, the Potency entry in the experiment with 3D7, in the experiment on AA1029, in the experiment on AS120 and with ATS189 was “inactive” throughout. In the experiment with 7G8, the Potency was 12.6 µM (active).

Turning to `O=[N+]([O-])c1cc([As](=O)(O)O)ccc1O`, the Potency in experiment [1] (parasite line A) was 3.98 µM (active); in experiment [1] (parasite line B), 3.16 µM (active); with 3D7 it was 3.98 µM (active); in the experiment on 7G8, 3.98 µM (active); in the experiment with AA1029, 3.16 µM (active); in the experiment on AS120, 3.16 µM (active).

As for `Oc1ccccc1-c1ccccc1`, the activity, negative = inhibition was -2.25% (inactive) in experiment [1] (parasite line A) and -2.09% (inactive) in experiment [1] (parasite line B). The Potency entry in the experiment on 3D7, with 7G8, in the experiment on AA1029, with AS120 and in the experiment on ATS189 was “inactive” in each case.

On to `CC1OC(C)OC(C)O1` (stereo not drawn), for which the activity, negative = inhibition in experiment [1] (parasite line A) was 8.9% (inactive) and 17.9% (inactive); in experiment [1] (parasite line B), 12.4% (inactive) and 13.9% (inactive). The Potency result in the experiment on 3D7, in the experiment on 7G8, with AA1029, in the experiment on AS120 and in the experiment on ATS189 was “inactive” throughout.

As for `CC(=O)[C@H]1CC[C@H]2[C@@H]3CC[C@H]4C[C@](C)(O)CC[C@]4(C)[C@H]3CC[C@]12C`, the results for the activity, negative = inhibition in experiment [1] (parasite line A) and in experiment [1] (parasite line B) were 3.34% (inactive) and 12.8% (inactive), respectively. Further, the Potency result in the experiment on 3D7, in the experiment with 7G8, in the experiment on AA1029, with AS120 and in the experiment with ATS189 was “inactive” throughout.

As to `OCCOc1ccccc1`, the activity, negative = inhibition was 10.1% (inactive) in experiment [1] (parasite line A) and 6.31% (inactive) in experiment [1] (parasite line B). Further, the Potency result in the experiment with 3D7, with 7G8, with AA1029, with AS120 and in the experiment with ATS189 was “inactive” each time.

With `CCN(CC)CCOC(=O)C(O)(c1ccccc1)c1ccccc1`, the values for the activity, negative = inhibition in experiment [1] (parasite line A) and in experiment [1] (parasite line B) were 9.85% (inactive) and -20.6% (inactive), respectively. The Potency result in the experiment on 3D7, in the experiment with 7G8, in the experiment on AA1029, in the experiment with AS120 and with ATS189 was “inactive” throughout.

As to `COc1ccc2c(c1OC)CN1CCc3cc4c(cc3C1C2)OCO4` (stereo not drawn), the z-score amounted to 0.633 in experiment [2] (TFE3-RCC UOK109 viability, measured here: UOK109 Z-AUC); 0.605 in experiment [2] (TFE3-RCC viability, measured here: UOK124 Z-AUC); 0.614 in experiment [2] (TFE3-RCC viability, measured here: UOK145 Z-AUC).

In the case of `CC(=O)Nc1cc([As](=O)(O)O)ccc1O`, the activity, negative = inhibition was -21% (inactive) in experiment [1] (parasite line A) and -0.406% (inactive) in experiment [1] (parasite line B). Also, the Potency result with 3D7, in the experiment with 7G8, in the experiment on AA1029, with AS120 and with ATS189 was “inactive” each time.

On to `Oc1cc(Cl)ccc1Oc1ccc(Cl)cc1Cl`, for which the Potency in experiment [1] (parasite line A) was 11.2 µM (active); in experiment [1] (parasite line B), 5.01 µM (active); in the experiment on 3D7, 11.2 µM (active); in the experiment on 7G8 it was 1.12 µM (active); in the experiment on AA1029, 7.94 µM (active); with AS120, 3.98 µM (active). The Potency in the experiment with ATS189 was 7.08 µM (active).

On to `CCN(C(C)=O)c1cccc(-c2ccnc3c(C#N)cnn23)c1`, for which the activity, negative = inhibition in experiment [1] (parasite line A) is 6.76% (inactive); in experiment [1] (parasite line B) it was 2.02% (inactive). Moreover, the Potency result in the experiment with 3D7, with 7G8, in the experiment on AA1029, in the experiment with AS120 and with ATS189 was “inactive” throughout.

Consider `O=C(NC(O)C(Cl)(Cl)Cl)NC(O)C(Cl)(Cl)Cl` (stereo not drawn), for which the activity, negative = inhibition in experiment [1] (parasite line A) is -1.71% (inactive); in experiment [1] (parasite line B) it was 6.79% (inactive). For the same compound, the Potency result in the experiment on 3D7, with 7G8, in the experiment with AA1029, with AS120 and in the experiment with ATS189 was “inactive” each time.

As to `CC[N+]1(C)CCCC(OC(=O)C(O)(c2ccccc2)c2ccccc2)C1` (stereo not drawn), the results for the activity, negative = inhibition in experiment [1] (parasite line A) and in experiment [1] (parasite line B) were -4.88% (inactive) and 2.86% (inactive), respectively. Further, the Potency entry in the experiment with 3D7, in the experiment on 7G8, in the experiment on AA1029, in the experiment on AS120 and in the experiment with ATS189 was “inactive” in each case.

With `N#CC(C#N)=Cc1ccc(O)c(O)c1`, the activity, negative = inhibition in experiment [1] (parasite line A) is -14.1% (inactive); in experiment [1] (parasite line B), -25.8% (inactive). The Potency entry in the experiment with 3D7, with AA1029, in the experiment with AS120 and with ATS189 was “inactive” in each case. The Potency with 7G8 is 8.91 µM (active).

As for `CCCC1CCCCN1` (stereo not drawn), the activity, negative = inhibition was 5.52% (inactive) in experiment [1] (parasite line A) and 3.92% (inactive) in experiment [1] (parasite line B). Besides, the Potency result in the experiment with 3D7, in the experiment on 7G8, with AA1029, in the experiment with AS120 and in the experiment with ATS189 was “inactive” in each case.

With `Clc1cccc(N2CCNCC2)c1`, the activity, negative = inhibition in experiment [1] (parasite line A) was 9.32% (inactive); in experiment [1] (parasite line B), 8.49% (inactive). The Potency entry with 3D7, with AA1029, with AS120 and with ATS189 was “inactive” in each case.

As for `C[C@]12C/C(=C/O)C(=O)C[C@@H]1CC[C@@H]1[C@@H]2CC[C@@]2(C)[C@H]1CC[C@]2(C)O`, the activity, negative = inhibition in experiment [1] (parasite line A) is -16.2% (inactive). Also, the Potency entry in the experiment with 3D7, in the experiment on AA1029, in the experiment on AS120 and in the experiment on ATS189 was “inactive” in each case.

Consider `CC(C)=CC1C(C(=O)OCc2cccc(Oc3ccccc3)c2)C1(C)C` (stereo not drawn), for which the activity, negative = inhibition in experiment [1] (parasite line A) is -11.7% (inactive); in experiment [1] (parasite line B), -17.5% (inactive). Moreover, the Potency entry in the experiment with 3D7, in the experiment with AA1029, in the experiment on AS120 and in the experiment on ATS189 was “inactive” each time. Besides, the Potency with 7G8 is 12.6 µM (active).

As for `CC(C)(N)Cc1ccc(Cl)cc1`, the activity, negative = inhibition in experiment [1] (parasite line A) is -1.24% (inactive); in experiment [1] (parasite line B), 1.12% (inactive). The Potency entry with 3D7 and in the experiment on AS120 was “inactive” each time.

As for `Cc1ccc(S(=O)(=O)N[C@@H](CCCCN)C(=O)CCl)cc1`, the Potency in experiment [1] (parasite line A) is 7.08 µM (active); in the experiment with 7G8, 8.91 µM (active); with AA1029, 10 µM (active); in the experiment on AS120, 11.2 µM (active).

As to `CN1C[C@H](CNC(=O)OCc2ccccc2)C[C@@H]2c3cccc4c3c(cn4C)C[C@H]21`, the Potency was 7.08 µM (active) in experiment [1] (parasite line A); 5.01 µM (active) in the experiment on 7G8; 6.31 µM (active) in the experiment with AA1029; 10 µM (active) in the experiment on AS120; 10 µM (active) in the experiment on ATS189.
